# Screening results deposited in PubChem by several laboratories.
# Shown are actives, neighbours in structure and some others; about 2.7% of the full set was active somewhere.
# MRP-1 activ = activates MRP-1; actives 0.61% (n = 140,000); H69AR cells + doxorubicin, viability rescue, CellTiter-Glo; viability increase, % at 10 µM;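 active = viability gain under doxorubicin at or above a set limit, the compound median plus 3 SD, cut at about 4.7% in these data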;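 also: MRP-1 overexpressing cells given doxorubicin 25 µM after compound pretreatment; 18-22 h compound pretreatment then 72 h with doxorubicin before readout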
# ERa coact pot = ER-alpha (human) coactivator binding potentiation; actives 1.3% (n = 86,000); TR-FRET ERalpha-LBD/SRC-Cy5 coactivator binding, 2 h; 100 = basal binding, no effect; coactivator binding (% of control), % at 25.6 µM; P03372; in the data active = activity above about 200%;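 also: binding measured in presence of low estradiol as agonist stimulus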
# ERb SRC1 inh = ER-beta (human) coactivator binding inhibition | inhibition, % at 25.6 µM | TR-FRET ER-beta LBD / SRC1-Cy5 peptide binding; receptor agonist-loaded with 1 µM estradiol | actives 1.3% (n = 86,000) | AID 633;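 active = compounds whose percent inhibition of the receptor-coactivator binding signal exceeds about 50% in the single-dose screen, limit read from the data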
# Target sequence (Q92731 whole entry, looked up, the tested form may be a part): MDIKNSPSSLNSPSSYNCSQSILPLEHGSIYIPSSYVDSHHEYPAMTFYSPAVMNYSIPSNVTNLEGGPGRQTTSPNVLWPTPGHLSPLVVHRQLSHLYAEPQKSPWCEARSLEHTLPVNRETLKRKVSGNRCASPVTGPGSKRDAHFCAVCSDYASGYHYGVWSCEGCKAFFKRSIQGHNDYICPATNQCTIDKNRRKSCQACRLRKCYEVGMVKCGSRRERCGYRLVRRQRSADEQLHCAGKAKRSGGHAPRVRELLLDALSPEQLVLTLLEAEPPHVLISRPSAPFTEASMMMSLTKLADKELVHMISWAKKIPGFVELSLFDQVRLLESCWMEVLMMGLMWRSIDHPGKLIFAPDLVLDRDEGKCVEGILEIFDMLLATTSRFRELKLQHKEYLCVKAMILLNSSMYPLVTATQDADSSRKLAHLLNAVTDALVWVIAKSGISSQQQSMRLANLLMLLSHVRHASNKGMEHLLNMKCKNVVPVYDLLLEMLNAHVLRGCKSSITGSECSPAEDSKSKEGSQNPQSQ
# MRP reversal = reverses drug resistance mediated by MRP | H69AR cells + 2 uM doxorubicin, CellTiter-Glo, 72 h | actives 0.04% (n = 85,000) | differential viability (reversal), % at 10 µM;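 active = viability drop by adding the cancer drug above about 55%, with treated viability meeting a 40% cutoff, limit read from the data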;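 also: larger differential means the compound sensitizes cells more to doxorubicin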
# ERa SRC1 inh = ER-alpha (human) coactivator binding inhibition; TR-FRET ER-alpha LBD / SRC-1 peptide, estradiol-bound; inhibition, % at 25.6 µM; actives 1.7% (n = 86,000); AID 629; in the data active = inhibition above about 50%
# A number is an active result; – = inactive; · = not tested or not shown; [ ] = another dose, or the depositor's remark.
SMILES,MRP-1 activ,ERa coact pot,ERb SRC1 inh,MRP reversal,ERa SRC1 inh
Cc1cccc2cc(CN(Cc3cccs3)S(=O)(=O)c3ccc4c(c3)OCCO4)c(=O)[nH]c12,9.3,·,·,·,·
Cc1cccc(NC(=O)CSc2nc3c(oc4ccccc43)c(=O)n2-c2ccccc2)c1,–,·,·,·,·
CCCS(=O)(=O)c1c(S(=O)(=O)CCC)c2cnccn2c1C(=O)c1ccc(Cl)cc1,–,–,–,–,–
N#Cc1ccccc1NC(=O)CSc1nnc(-c2ccccc2)n1-c1ccccc1,–,–,–,–,–
O=C(Nc1ccc(C2CCCCC2)cc1)C1CCCN(c2ncccn2)C1 (centres undefined),·,223[fluorescence artefact?],–,–,–
O=C(CCc1ccccc1)Nc1nnc(-c2ccccn2)o1,–,·,·,·,·
CCCN1C(=O)/C(=N\OCC(=O)NC23CC4CC(CC(C4)C2)C3)c2ccccc21,5.7,·,·,·,·
CCC1=NN=C(c2ccc(F)cc2)C(c2c[nH]c3ccccc23)N1O (centres undefined),–,686[fluorescence artefact?],–,–,–
COc1ccc(CNC(=O)c2nnn(Cc3ccc(OC)cc3)c2N)cc1,–,208,–,–,–
Cc1ccc(/C=c2\sc3nc(-c4cccnc4)nn3c2=O)cc1,–,–,–,–,68.8[fluorescence artefact?]
Cc1ccsc1/C=N/NC(=O)CSCc1ccc(Cl)cc1,–,·,·,·,·
CCCCCNC(=O)C1CC=CCC1C(=O)O (centres undefined),–,272.6[fluorescence artefact?],–,–,–
C=C(C)C1CCC(C)=C1CC(C)(C)/C=N\n1cnnc1 (centres undefined),–,–,–,–,–
O=C(CSc1nnc2scc(-c3ccccc3)n12)c1ccc2c(c1)OCCO2,–,436.9[fluorescence artefact?],–,–,–
Cc1ccc(-c2csc3nc(SCC(N)=O)n(Cc4ccccc4)c(=O)c23)cc1,–,·,·,·,·
Cc1cc(NC(=O)c2cc(-c3cccc(Cl)c3)on2)no1,–,–,–,–,–
C=CCNc1oc(-c2ccc(OCC)cc2)nc1C#N,–,–,–,–,–
Cc1c(C)c2cc(Cl)c(O)c(CN(C)C)c2oc1=O,–,–,–,–,–
CCN(CC)CCN1C(=O)C(=O)/C(=C(/O)c2ccc(C)cc2)C1c1cccnc1 (centres undefined),·,–,–,–,–
CCCCN(CCCC)C(=O)c1ccccc1NC(=O)CN1C(=O)c2ccccc2C1=O,–,–,–,–,–
CCc1ccc(/C=C2\SC(=S)N(CCCC(=O)Nc3nccs3)C2=O)cc1,–,·,·,·,·
COc1ccc2c(Cl)c(C(=O)NCCCn3ccnc3)sc2c1,–,–,–,78.6,–
Cc1ccc(Nc2nc(N)nc(CN3CCN(C(=O)c4ccco4)CC3)n2)cc1Cl,–,–,–,–,–
O=C(Cn1cc(C(=O)c2ccco2)c2ccccc21)NC1CCCC1,–,554[fluorescence artefact?],–,–,–
CCn1c(=O)cc(OCC(=O)Nc2cccnc2)c2ccccc21,–,–,–,–,–
SMILES,MRP-1 activ,ERa coact pot,ERb SRC1 inh,MRP reversal,ERa SRC1 inh
C=CCn1c(=O)c2ccccc2n2c(SCc3nnc(-c4ccccc4Br)o3)nnc12,–,–,–,–,52[fluorescence artefact?]
CCOC(=O)c1ccc(NC(=O)CSc2nnc(CNc3ccc(OC)cc3)n2C)cc1,–,–,–,–,52
Cc1ccc2[nH]c(=O)c(C(c3nnnn3C(C)(C)C)N(Cc3ccco3)CC3CCCO3)cc2c1 (centres undefined),–,–,–,–,–
c1ccc2c(Nc3nc(N4CCOCC4)c4ccccc4n3)cccc2c1,–,·,·,·,·
Cc1nc(NC(=O)CC(C)C)sc1-c1csc(Nc2ccc(Cl)cc2)n1,–,·,·,·,·
Cc1cc(C)cc(NC(=O)C2CCCN(c3nc(C)cc(C)n3)C2)c1 (centres undefined),–,–,75[fluorescence artefact?],–,–
COC(=O)c1ccc(COC(=O)CCC(=O)c2cccs2)cc1,–,·,·,·,·
CCC1(C)Cc2c(sc3c2c(=O)n(C)c2nnc(SCc4ccc5c(c4)OCO5)n32)CO1 (centres undefined),–,–,69.4[fluorescence artefact?],–,87.2[fluorescence artefact?]
CN(C)c1ccc(NC(=O)c2cc3c(=O)n4ccccc4nc3n2C)cc1,·,–,93[fluorescence artefact?],–,100[fluorescence artefact?]
O=C(c1ccc(Cl)cc1)N1CCC(O)(CSc2ccc(Cl)cc2Cl)CC1,–,·,·,·,·
Cc1ccccc1Cn1nc(C)c(NC(=O)c2noc3c2CCc2ccccc2-3)c1C,5.2,–,–,–,–
Cc1ccc(-c2csc3nnc(SCC(=O)Nc4nsc(-c5ccccc5)n4)n23)cc1,–,–,–,–,–
Cc1ccc2cc3cc(C(=O)NCCCN4CCCCCC4)oc3nc2c1,–,–,–,–,58.3[fluorescence artefact?]
O=C(Cc1c[nH]c2ccccc12)N/N=C/c1ccc(F)cc1,–,·,·,·,·
CCOc1ccccc1C(=O)Nc1ccc2nc(N3CCN(c4ncccn4)CC3)cc(C)c2c1,·,303.4[fluorescence artefact?],–,–,73.3
O=C(NC(=S)Nc1ccccc1N1CCCC1)c1ccc(-c2cccc([N+](=O)[O-])c2)o1,–,–,–,–,–
O=C(NCc1ccco1)c1c2c(nc3ccccc13)CCC2,–,–,92.0[fluorescence artefact?],–,93.3[fluorescence artefact?]
O=C(CNC(=O)c1ccc(S(=O)(=O)N2CCCC2)cc1)N/N=C/c1ccc(Cl)cc1Cl,–,·,·,·,·
COc1ccc(/C=N\NC(=O)c2cc(O)c(O)c(O)c2)cc1CN1CCN(c2ccc(F)cc2)CC1,12,·,·,·,·
CSc1ccc(C2C(C#N)=C(N)Oc3c2ccc(=O)c2c(C)oc(C)c32)cc1 (centres undefined),–,–,58,–,78
COCC(=O)Nc1nc2ccc(C)cc2s1,–,–,–,–,–
CCCCSc1nc2c(cnn2-c2ccc(Cl)cc2)c(=O)[nH]1,–,–,–,–,–
O=c1[nH]c(SCc2ccc(F)cc2)nc2c1cnn2-c1ccc(F)cc1,·,–,–,–,–
Cc1csc2nc(CSc3ccc(Cl)cc3)cn12,–,–,–,–,–
CC(C)Oc1ccc(CSc2nnc3n(C)c(=O)c4c5c(sc4n23)CCCC5)cc1,·,–,–,–,–
SMILES,MRP-1 activ,ERa coact pot,ERb SRC1 inh,MRP reversal,ERa SRC1 inh
Cc1cc(C)c(NC(=O)c2ccc(CN3CCc4ccccc4C3)cc2)c(C)c1,–,·,·,·,·
Cc1ccc2nc(NC(=O)CSCc3ccccc3)sc2c1,–,–,85.0[fluorescence artefact?],–,–
N/C(Cc1ccc(Cl)cc1)=N\OC(=O)C1CCCCC1,–,·,·,·,·
Cc1cc(C)c2cc(C#N)c(N3CCCN(S(=O)(=O)c4ccccc4)CC3)nc2c1,·,262[fluorescence artefact?],–,–,–
COc1cc(CN(C)CCc2ccccc2)ccc1OCc1ccccc1,–,·,·,·,·
N#Cc1nc(-c2ccc(OCc3ccccc3)cc2)oc1N1CCOCC1,–,–,–,–,–
CC(C)Cn1c(N)c(C(=O)CSc2cc(Cl)ccc2Cl)c(=O)n(C)c1=O,–,·,·,·,·
Cc1ccc(OCc2nn3c(-c4n[nH]c5c4CCC5)nnc3s2)cc1,·,–,54,–,73[fluorescence artefact?]
COc1cccc(-c2cc(C(=O)NCc3ccc(Cl)cc3)no2)c1,–,–,–,–,70[fluorescence artefact?]
N#Cc1ccsc1NC(=O)CN1CCCCCC1,–,·,·,·,·
Cc1ccc(C(=O)OCC(=O)NCc2ccco2)cc1,–,–,–,–,–
O=C(Nc1cnc2ccccc2c1)c1ccco1,–,–,–,·,56.5
Cc1ccccc1NC(=O)c1cnc2ccccn2c1=O,–,·,·,·,·
